Most compounds without a hit are left out; they make up all but 18% or so of the library.
IL1B secr inh = inhibitors of inflammasome signaling (IL-1 beta secretion); 4.7% of 360,000 active; THP-1 LPS/ATP IL-1B secretion, AlphaLISA, 16 h; active compounds read low; activity change, % at 57.5 µM; in the data active = activity change below about -50%; inconclusive = mostly about -30% to -49%
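THP-1 cells pretreated 1 hr with compounds (up to 57.5 uM final), then stimulated with LPS (250 ng/mL final) plus ATP (1.25 mM final); secreted IL-1B measured by AlphaLISA after 16 hr, decreased signal indicating inhibition.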
CtBP-E1A inh = inhibitors of CtBP/E1A interaction; activity change, % (no concentration beside the values); AlphaScreen GST-E1A/His-CtBP binding, 1536-well; active compounds read low; 0.49% of 340,000 active; AID 651724; in the data active = activity change below about -65%; inconclusive = mostly about -30% to -63%
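Steps: dispense buffer (Tris pH 8.0, NaCl 300 mM, TCEP 1 mM, BSA, Tween 20); add 5X protein mix (GST-E1A, His-CtBP, 125 nM each); pin 23 nL compound; 2 h at 37 °C, dark; add 5X beads (50 ug/mL); 1 h; read.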
DT40 TDP1 no CPT = qHTS for Inhibitors of human tyrosyl-DNA phosphodiesterase 1 (TDP1): qHTS in cells in absence of CPT; DT40 Tdp1-/- hTDP1 cells, no CPT, ATP luminescence, 48 h; 15% of 420,000 active; Potency, µM (doses to about 46.2 µM), usual class: inhibitors; also: nearly all actives have a fitted effect of over 55% in size
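Readout: luminescence from CellTiter-Glo after 30 min in the dark at RT. Cells: DT40 Tdp1-/- with stable hTDP1, 400/well. Exposure: compounds alone, ≥48 hr, 37 °C.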
TDP1 block = inhibitors of human tyrosyl-DNA phosphodiesterase TDP1. Q9NUW8. recombinant TDP1, AlphaScreen DNA substrate cleavage. Potency, µM (doses to about 130 µM), most hits filed as inhibitors. 0.28% of 350,000 active. AID 485290; also: nearly all actives have a fitted effect of over 40% in size
Target sequence (Q9NUW8 whole entry, looked up): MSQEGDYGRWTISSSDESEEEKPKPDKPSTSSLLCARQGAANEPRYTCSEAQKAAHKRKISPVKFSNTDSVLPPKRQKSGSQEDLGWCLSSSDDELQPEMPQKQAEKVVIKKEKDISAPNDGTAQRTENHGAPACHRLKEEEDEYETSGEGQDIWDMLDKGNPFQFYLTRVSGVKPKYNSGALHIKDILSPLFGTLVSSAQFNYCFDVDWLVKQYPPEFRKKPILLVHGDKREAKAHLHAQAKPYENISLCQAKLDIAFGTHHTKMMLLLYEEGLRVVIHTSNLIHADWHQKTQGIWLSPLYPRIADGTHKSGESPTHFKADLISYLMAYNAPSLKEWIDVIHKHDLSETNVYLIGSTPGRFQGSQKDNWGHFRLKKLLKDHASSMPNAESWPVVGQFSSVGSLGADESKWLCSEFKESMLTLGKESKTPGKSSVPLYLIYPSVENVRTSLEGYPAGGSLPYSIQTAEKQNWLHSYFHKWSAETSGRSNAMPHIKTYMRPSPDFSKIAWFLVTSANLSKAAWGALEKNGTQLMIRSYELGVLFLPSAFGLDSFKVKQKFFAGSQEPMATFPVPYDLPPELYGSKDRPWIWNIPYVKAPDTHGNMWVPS
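Compounds were preincubated with Tdp1 (1 nM final) for 15 min at room temperature before substrate (15 nM final) started a 5 min reaction; beads (10 ug/ml final) were then added for 10 min before AlphaScreen detection.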
Six1-Eya2 blk = inhibitors of human Six1/Eya2 interaction; AlphaScreen GST-Six1/His-Eya2 binding, biochemical; active compounds read low; activity change, % (test concentration not listed); 0.56% of 360,000 active; AID 651725; in the data active = activity change below about -65%; inconclusive = mostly about -30% to -63%
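Homogeneous AlphaScreen proximity assay pairing GST-Six1 with His-tagged Eya2 (added as 5X mix: 250 nM and 500 nM) in 50 mM Tris pH 8.0, 300 mM NaCl, 1 mM TCEP. Glutathione donor and nickel acceptor beads; 1 h, 37 °C, dark.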
DT40 TDP1 CPT = growth inhibition of DT40 Tdp1-/-;hTDP1 cells with camptothecin (screen for TDP1 inhibitors) | chicken DT40 Tdp1-/-;hTDP1 cells + 20 nM CPT, ATP luminescence, 48 h | Potency, µM (series often up to 46.2 µM), usual class: inhibitors | 12% of 420,000 active; also: nearly all actives have a fitted effect of over 55% in size
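Chicken DT40 Tdp1-/- cells complemented with human TDP1, 400 cells/well, exposed to compounds plus 20 nM camptothecin for at least 48 h at 37 C; viability read as ATP content by CellTiter-Glo luminescence.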
Hits are given with their value; . = inactive; ? = inconclusive; / = no result given; ! = not confirmed by another sample; [ ] = dose if it differs, or a comment. Unless noted, calls follow the shape of the dose curve; as a rule, active = well fitted curve in the direction sought with a large enough effect; inconclusive = small, poorly fitted or top-dose-only effect, or another doubt; inactive = no such curve, though single readings can be large; an effect the other way counts as inactive or inconclusive.

SMILES	IL1B secr inh	CtBP-E1A inh	DT40 TDP1 no CPT	TDP1 block	Six1-Eya2 blk	DT40 TDP1 CPT
O=[N+]([O-])c1ccc(N/N=C2\CC3CC=CC23)cc1 (centres undefined)	?	.	?	.	.	23µM
O=C(CN(C(=O)c1csnn1)c1ccc(F)c(Cl)c1)NCc1ccccc1	?	.	.	.[0.0935 µM]	.	.
COc1ccc(NC(=O)Nc2nccs2)cc1	.	.	16.4µM	.	.	13µM
Cc1coc(C)c1C(=O)CC1(O)C(=O)N(CCc2ccccc2)c2ccccc21 (centres undefined)	.	.	?	.	.	?
Cn1c(-c2cccc([N+](=O)[O-])c2)cnc1NCc1cccc([N+](=O)[O-])c1	.	/	?	.	.	?
Cc1ccn2cc(CCNS(=O)(=O)c3ccc([N+](=O)[O-])cc3)nc2c1	.	.	?	/	.	.
Cc1onc(-c2ccccc2)c1CNC(=O)C1COc2ccccc2O1 (centres undefined)	/	.	?	.	.	.
CC(C)C/C=C1\CCc2c([nH]c3ccccc23)C1=O	.	.	.	.	.	.
Cn1c(N)c(C(=O)COC(=O)CCCN2C(=O)c3ccccc3C2=O)c(=O)n(C)c1=O	.	.	.	.	.	.
COc1cc2c(cc1OC)C(C)N(CCN1C(=O)c3ccccc3C1=O)CC2 (centres undefined)	.	/	.	/	.	.
CC(C)(C)c1ccc(-c2noc(CCC(N)=O)n2)cc1	.	.	?	.	.	.
COc1ccc(-c2csc(NC(C)c3nc4cc(Cl)c(Cl)cc4n3CCOCCO)n2)cc1 (centres undefined)	?	.	18µM	/	.	?
O=C(CSc1nnc(-c2ccccn2)n1Cc1ccco1)c1ccccc1	.	?	?	.	.	?
COCOCCn1cc(CN2CCS(=O)(=O)N(Cc3ccc(-c4ccc(F)cc4)cc3)C(CC(C)C)C2=O)nn1 (centres undefined)	.	.	14.6µM	/	.	25.9µM
CCOC(=O)CNS(=O)(=O)c1cc(-c2nnc(Nc3ccc4c(c3)OCO4)c3ccccc23)ccc1C	-102	?	?	.	.	?
O=C(NCC1CCCO1)c1ccc(COc2ccc(Br)cc2)cc1 (centres undefined)	?	.	23.1µM	.	.	29.1µM
O=C(c1ccc2c(c1)N(Cc1ccc(F)cc1)C(=O)c1ccccc1S2=O)N1CCC(Cc2ccccc2)CC1 (centres undefined)	/	/	14.6µM	.	/	16.4µM
Cc1cc(C)cc(N(C(=O)CNS(=O)(=O)c2ccccc2)C(C(=O)NCc2ccccc2)c2ccc(C)o2)c1 (centres undefined)	.	.	.	.	.	.
CCCN(CC(=O)Nc1ccccc1C)C(=O)c1ccc(=O)n(Cc2ccccc2)n1	-87.0	.	.	.	.	.
O=C(CN(Cc1cccs1)C(=O)CNS(=O)(=O)c1ccc(Cl)cc1)NCC1CCCO1 (centres undefined)	.	.	.	.	.	.
COc1ccc(Cn2c(C(=O)O)c(CNC3CCCC3)c3ccc(C)cc32)cc1	/	/	.	.	/	.
CC(C)N(c1ccccc1)c1ccc(NC(=O)CCl)cc1	-100	.	2.6µM	.	.	16µM
CCCCCCC[n+]1ccc(C)c2ccccc21	/	/	0.45µM	/	/	0.45µM
Cc1cc(C)c(S(=O)(=O)N2CCOCC2)c(C)c1N(C)S(=O)(=O)c1ccccc1	.	.	?	.	.	.
CCNc1nc(Oc2ccc(Cl)cc2Cl)cc(C(F)(F)F)n1	.	.	?	.	.	?
SMILES	IL1B secr inh	CtBP-E1A inh	DT40 TDP1 no CPT	TDP1 block	Six1-Eya2 blk	DT40 TDP1 CPT
COc1cc(/C=C/C(=O)OCC(=O)N2c3ccccc3CC2C)cc(OC)c1OC (centres undefined)	.	/	?	.	.	?
COCCOC(=O)C1=C(C)NC2=C(C(=O)CCC2)C1c1ccc2c(c1)OCO2 (centres undefined)	.	.	.	.	.	.
CCN(CC)CCn1c2c(c(SCC(=O)Nc3nc4ccc(C)cc4s3)nc1=O)CCC2	.	.	5.8µM	/	.	6.51µM
CCc1ccc(NC(=O)CSC2=Nc3ccccc3C3=NC(CCC(=O)NCCc4ccccc4)C(=O)N23)cc1 (centres undefined)	/	/	?	.	/	23.1µM
COC(=O)c1cccc(N2C(=O)C[C@](Sc3ccc(C)cc3)(C(=O)OC)[C@H]2c2ccccc2)c1	.	.	23.1µM	/	.	?
NC(=O)C1(N2CCCCC2)CCN(C(=S)NCCc2ccccc2)CC1	.	/	.	.	.	.
COc1ccc(NC(=O)C2CCN(S(C)(=O)=O)CC2)cc1Cl	.	.	.	.	.	.
CNC(=O)c1cc2c(ccc3ccccc32)o1	.	/	.	.	.	.
Cc1ccccc1NS(=O)(=O)c1ccc2[nH]cc(C(=O)N3CCCCC3)c(=O)c2c1	/	/	.	22µM	/	.
CCc1nc2c(OCCn3cccc3)cccn2c1N(C)C(=O)c1cccs1	.	.	.	/	.	?
CN(C)S(=O)(=O)c1ccc(NC(=O)C2CCCN(C(=O)c3ccc(Cl)cc3)C2)cc1 (centres undefined)	.	.	?	.	.	?
Cc1c(C(=O)c2ccc(N(C)C)cc2)c2ccccn2c1CCC#N	-73	.	?	.	.	.
C/C(=N\NC(=O)c1ccc(C)cc1C)c1ccc2c(c1)Nc1ccccc1S2	.	.	16.4µM	.	.	?
CNC(=O)C1CCC(Cn2c(=O)c3sccc3n(CC(=O)NCc3ccc(OC)cc3)c2=O)CC1 (centres undefined)	/	/	.	.	/	.

High-throughput results deposited in PubChem by National Center for Advancing Translational Sciences (NCATS).
